High-throughput results: PubChem, National Center for Advancing Translational Sciences (NCATS)
Fluorescein fluor – fluorescein region autofluorescence. Compound autofluorescence, 480/540 nm, fluorescein-equivalent; hits give high values. 59,000 compounds, 0.91% hits. max fluorescein-equivalent concentration, M; in the data active means max fluorescein-equivalent concentration above about 10 nM; inconclusive means between about 1.1 nM and that limit
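Each compound is tested across a concentration series in 100 mM Tris buffer at pH 8.0. After 15 min at room temperature, plates are imaged with 480 nm excitation and 540 nm emission filters, and intensities are converted to fluorescein-equivalent values.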
A488 fluor – A488 region autofluorescence; compound autofluorescence, A488 spectral region, dye equivalency; Compound Type: qHTS ECL - MLSMR; max dye equivalency, M; 59,000 compounds, 0.1% hits; AID 591
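Spectroscopic profiling in the A488 region: compounds in pH 8.0 Tris (100 mM), 15 min RT, CCD imaging with 480 nm excitation and 540 nm emission; responses normalized against A488 dye standards.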
Texas Red fluor – Texas Red region autofluorescence; AID 587; 59,000 compounds, 0.06% hits; Compound fluorescence, Texas Red channel, 547/618 nm; hits give high values; max dye-equivalent concentration, M; in the data active means max dye-equivalent concentration above about 10 nM; inconclusive means between about 1.1 nM and that limit
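qHTS profiling of intrinsic compound fluorescence; 100 mM Tris pH 8.0; 15 min RT; ex 547 / em 618 nm; response expressed as Texas Red dye-equivalent concentration from six-point plate standard.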
Resorufin autofl – resorufin region autofluorescence; AID 588; 59,000 compounds, 0.04% hits; max dye-equivalent concentration, M; Compound fluorescence, resorufin region 547/598 nm, buffer; hits give high values
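Intrinsic fluorescence profiled in the resorufin window (ex 547 nm, em 598 nm) after 15 min at room temperature in pH 8.0 Tris buffer (100 mM); responses normalized against a six-point resorufin standard series as dye-equivalent concentration.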
A647 fluor – A647 region autofluorescence; Compound fluorescence, A647 channel (570/671 nm), Tris buffer; max dye-equivalent concentration, M; 59,000 tested, under 10 active; AID 592;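 further: values scaled relative to a standard on each plate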
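Tris 100 mM pH 8.0; cpd + A647 stds pin-transferred; 15 min RT; CCD imager, ex 570/em 671. Output = A647-equivalent conc. per cpd conc.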
Rhodamine autofl – rhodamine region autofluorescence | max dye-equivalent concentration, M | 59,000 compounds, 0.05% hits | Rhodamine-region fluorescence, 547/598 nm, Tris buffer; hits give high values; in the data active means max dye-equivalent concentration above about 11 nM; inconclusive means between about 1.1 nM and that limit
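Read-out is relative fluorescence at 547 nm excitation and 598 nm emission, expressed as dye-equivalent concentration using rhodamine standards on every plate. Each compound was profiled across a concentration series after 15 min in 100 mM Tris, pH 8.0.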
The depositor's hits bear a star; i = inactive; ? = inconclusive; ! = repeats disagree. Sampled rows, rich in hits. Any-hit rate of the full collection: about 0.95%. Unless noted, how the calls were made is not given here.

SMILES | Fluorescein fluor | A488 fluor | Texas Red fluor | Resorufin autofl | A647 fluor | Rhodamine autofl
CC(=O)[C@H]1CC[C@H]2[C@@H]3C=CC4=CC(=O)CC[C@@]4(C)[C@H]3CC[C@]12C | i | i | ? | i | 4.2e-09 | i
CC1(C)CC(=O)C2=C(C1)OC(N)=C(C#N)C21CCN(Cc2ccccc2)CC1 | 3.17e-08M* | ? | i | i | 3.71e-08 | i
COC(=O)C1=C(C)NC(C)=C(C(=O)OC(C)C)[C@H]1c1cccc2nonc12 | 1.16e-08M* | i | i | i | 2.7e-09 | i
Cc1ccc(/C=c2\sc3nc(-c4ccco4)nn3c2=O)o1 | 1.5e-08M* | i | i | i | 1.85e-08 | i
CCOC(=O)C1CCCN(c2nc3ccccc3nc2C(C#N)C(=O)OCC)C1 (stereo not drawn) | 1.09e-08M* | i | i | i | 3e-09 | i
Cc1cc(O)c(C(C)C)cc1CN1CCCCC1 | i | i | i | i | 1.69e-08 | i
COc1cc2c(cc1O)[C@@H](c1cc(O)c(O)c(OC)c1)[C@@](O)(C(=O)O)[C@@H](CO)[C@@H]2O | i | i | i | i | 2.34e-08 | i
Cn1cc(C2=C(c3ccc(Cl)cc3Cl)C(=O)NC2=O)c2ccccc21 | 4.98e-07M* | 2.72e-08M* | i | ? | 1.8e-09 | ?
CCOC(=O)c1cc2c(=O)n3ccccc3nc2n(Cc2ccccc2)c1=N | 1.6e-07M* | ? | i | i | 2.03e-08 | i
Cn1c(=O)[nH]c(=O)c2c1nc(NCc1ccccc1)n2CC(O)c1ccccc1 (stereo not drawn) | 3.56e-08M* | ? | i | i | 1e-09 | i
COc1cc(O)c2c(O)c3c(c4c2c1[C@@]1(C4)C(C)=CCCC1(C)C)[C@H](O)[C@@]1(O)CC(=O)C(C(N)=O)=C(O)[C@]1(O)C3=O | 2.05e-08M* | i | i | i | 1e-09 | i
O=C1CN(/N=C\c2ccc([N+](=O)[O-])o2)C(=O)N1 | 1.61e-07M* | ? | ? | i | 2.4e-08 | i
COCCn1c(=O)c(-c2ccc(OC)cc2)nc2cnc(Nc3ccccc3)nc21 | 2.38e-08M* | i | i | i | 1e-09 | i
C/C(=C\CNc1ncnc2c1ncn2[C@@H]1O[C@@H](CO)[C@@H](O)[C@H]1O)CO | i | i | i | i | 1e-09 | i
COc1ccc(C2C=C(c3ccc(Br)cc3)Nc3nc(N4C(=O)CCC4=O)nn32)cc1 (stereo not drawn) | 1.14e-08M* | i | i | i | 4.1e-09 | i
CCN(CC)CC[n+]1ccc2c(C)c3[nH]c4ccccc4c3c(C)c2c1 | 1.7e-08M* | i | i | i | 4.04e-08 | i
CC(=O)C1=C(C)OC(N)=C(C#N)C1c1ccco1 (stereo not drawn) | ? | i | i | i | 1e-09 | i
O=C1NC(=O)C(c2ccccc2)(c2ccccc2)N1 | ? | i | i | i | 1e-09 | i
Cc1ccc(N2C(=O)[C@@H]3[C@H](C2=O)C2CCCN2[C@@H]3C(=O)c2ccccc2)cc1 (stereo partly drawn) | ? | i | i | i | 3.42e-08 | i
COc1ncc2nc(-c3cccs3)c(=O)n(CCC#N)c2n1 | ? | i | i | i | 1.36e-08 | i
CC1=C(C#N)C(c2ccoc2)C(C(=O)OCc2ccccc2)=C(N)S1 (stereo not drawn) | i | i | i | i | 7.1e-09 | i
CCOC(=O)C1CCCN(c2nc3ccccc3nc2C(C#N)C(=O)OCCOC)C1 (stereo not drawn) | ? | i | i | i | 2.73e-08 | i
COc1ccc(C(=O)N2CCC3(CC2)CN(C(=O)Nc2cccc(C#N)c2)C3)cc1 | 1.09e-08M* | i | i | i | 1e-09 | i
CN(C)/C=c1\sc2c(C#N)cc(C(=O)c3ccc(Br)cc3)n2c1=O | 8.11e-07M* | 4.29e-08M* | i | i | 2.5e-08 | i
Cc1cccc(-c2c3c(=O)n(C)c(=O)n(C)c3c3cccnn23)c1 | 1.06e-08M* | i | i | i | 1e-09 | i
